Screens as filed in PubChem BioAssay.
Compounds with a hit are over-represented: about 22% of the library has one in this group of screens.
CYP2C9 act: human CYP2C9 activators, primary screen, biochemical, luminescence | activation factor at 5 µM | 96,000 compounds, 1.4% hits | AID 1024, 2008 | recombinant CYP2C9, luciferin-H conversion; active compounds read high; factor 1 = untreated enzyme, 0 = blocked;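 active = activation factor of 2 or more for CYP2C9 at a 5 µM dose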;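 also: 0 = sulfaphenazole-blocked wells and 1 = vehicle-only wells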
Target sequence (P11712 whole entry, looked up): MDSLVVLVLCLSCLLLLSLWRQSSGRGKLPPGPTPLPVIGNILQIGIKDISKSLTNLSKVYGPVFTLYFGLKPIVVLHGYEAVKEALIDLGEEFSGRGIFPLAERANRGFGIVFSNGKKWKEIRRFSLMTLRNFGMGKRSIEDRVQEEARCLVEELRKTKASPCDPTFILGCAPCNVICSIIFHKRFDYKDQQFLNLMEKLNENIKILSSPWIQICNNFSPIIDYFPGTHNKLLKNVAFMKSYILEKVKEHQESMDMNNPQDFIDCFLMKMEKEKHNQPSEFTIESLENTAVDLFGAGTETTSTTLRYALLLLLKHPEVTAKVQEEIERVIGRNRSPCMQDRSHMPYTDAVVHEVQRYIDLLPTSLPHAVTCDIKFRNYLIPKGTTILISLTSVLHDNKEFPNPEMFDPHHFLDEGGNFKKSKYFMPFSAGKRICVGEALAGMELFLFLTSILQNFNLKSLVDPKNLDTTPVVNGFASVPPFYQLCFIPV
Measles CPE: compounds protecting cells from measles virus cytopathic effect, primary screen, measles RdRp inhibitor project, single point, MLSMR library, absorbance; Measles virus-infected cells, CPE protection; protection (pct of control), % at 4 µM; 140,000 compounds, 1.5% hits; in the data active = protection mostly above about 24%, no sharp cut-off; inactive = mostly below about 26%
CYP2C19 act: human CYP2C19 activators, primary screen, biochemical, luminescence. activation factor at 5 µM. recombinant CYP2C19, luciferin-H EGE luminescence; active compounds read high; 0 = fully inhibited enzyme, 1 = untreated enzyme. 96,000 tested, under 10 active. AID 1025, 2008;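 active = activation factor of at least 2 at 5 µM in the primary screen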;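 also: 0 = wells with 2.5 mM tranylcypromine and 1 = vehicle-only wells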
CYP2C9 inhib: blockers of cytochrome P450 2C9 activity – biochemical, luminescence, ADME assay, primary screen; CYP2C9 Supersomes, luciferin-H conversion; 96,000 compounds, 20% hits; inhibition, % at 5 µM; P11712;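 active = blocking of liver enzyme CYP2C9 beyond about 50% at 5 µM, limit read from the data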
CYP2C19 inhib: blockers of cytochrome P450 2C19 activity – biochemical, luminescence, ADME assay, primary screen; CYP2C19 Supersomes, luciferin-H EGE luminescence, 30 min; inhibition, % at 5 µM; 96,000 compounds, 21% hits; AID 778, 2007;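 active = CYP2C19 inhibition above a set limit at 5 µM in the primary screen, cut at about 50% in these data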;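 also: plate controls were negative control wells for no effect and 2.5 mM tranylcypromine positive control for full effect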
Starred values were filed as active, the others as inactive; . = no result shown.

SMILES	CYP2C9 act	Measles CPE	CYP2C19 act	CYP2C9 inhib	CYP2C19 inhib
O=C(NC1CCCCC1)c1cccc(COCC(F)(F)F)c1	.	19	.	.	.
Cn1c(SCc2cc(=O)n3cc(Br)ccc3n2)nnc1C1COc2ccccc2O1 (centres undefined)	0.5	7	0.7	54*	30
CCOc1ccc(NS(=O)(=O)c2ccc(SC)cc2)cc1	.	8	.	.	.
COc1ccc(-c2nsc3c(SCC(=O)Nc4cc(C)ccc4C)ncnc23)cc1	0.9	3	1.1	9	-10
CC(C)CC(NC(=O)C1CCC(C)CC1)C(=O)NCc1cccnc1 (centres undefined)	0.5	6	0.7	54*	30
CCCOC(=O)c1ccc(NC(=O)CSC2=Nc3ccccc3C3CC=NN23)cc1 (centres undefined)	0.2	5	0.5	80*	52*
COc1ccc(NC(=O)C(C)Oc2ccc(/C(C)=N\O)cc2)cc1 (centres undefined)	0.3	14	0.2	66*	81*
O=C(Nc1nnc(-c2ccccc2Cl)o1)c1cccnc1	0.2	11	1	82*	0
CCOC(=O)C1CCN(S(=O)(=O)c2cccc(-c3cn4cc(Cl)ccc4n3)c2)CC1	0.3	2	0.2	67*	76*
Cc1cc(C(=O)CSc2nc(N)cc(N)n2)c(C)n1CCc1ccc(F)cc1	0.5	4	0.2	53*	76*
CC(Oc1ccc(Cl)cc1Cl)C(=O)Nc1ccc2oc(-c3ccncc3)nc2c1 (centres undefined)	0.4	5	0.4	61*	55*
COc1cc(C2C3=C(CC(C)(C)CC3=O)N(C)C(=O)N2C)cc(OC)c1OC (centres undefined)	0.7	6	1.1	31	-7
CCOc1ccc(-c2cc3nc(C4CCN(C(=O)OC(C)(C)C)CC4)c(C(=O)O)cn3n2)cc1	0.2	10	1.1	81*	-7
O=C(CSc1nc2ccccc2c(=O)n1CC1CCCO1)NCC1CCCO1 (centres undefined)	0.9	5	0.9	13	10
COc1ccc(/C=N/NC(=O)C(Cc2c[nH]c3ccccc23)NC(=O)OCC(C)C)cc1[N+](=O)[O-] (centres undefined)	0.8	4	1	24	-1
CC(=O)Nc1ccc2nc(C)n(Cc3ccc(Cl)cc3)c(=O)c2c1	.	20	.	.	.
COC(=O)C(NC(=O)c1ccc(Cl)cc1)(Nc1nc(C)cs1)C(F)(F)F (centres undefined)	0.8	3	0.3	17	74*
CCCC(=O)N1CCN(c2nc(CC(C)C)c3c(c2C#N)CCC3)CC1	0.1	23	0.1	89*	89*
CCS(=O)(=O)Nc1ccc(Cc2ccncc2)cc1	0.1	29	0.1	95*	93*
CCCCNC(=O)Nc1ccc(Br)cn1	0.5	9	0.2	52*	82*
CC1CCCC(C)N1C(=O)COc1ccc(-c2nnco2)cc1 (centres undefined)	1	8	1	3	2
CCOC(=O)N1CCN(C(=O)c2ccc(N(Cc3ccc(C)cc3)S(C)(=O)=O)cc2)CC1	0.1	7	0.3	86*	65*
CN(c1ccc(OCC(=O)NC2CCCC2)cc1)S(=O)(=O)c1cccs1	0.3	17	0.9	72*	13
Cc1ccc(S(=O)(=O)CC(=O)c2ccccc2)cc1	2.9*	9	0.6	-187	37
COC(=O)c1sc(NC(C)=O)c(C(=O)OC)c1C	1	27	1	2	-3
SMILES	CYP2C9 act	Measles CPE	CYP2C19 act	CYP2C9 inhib	CYP2C19 inhib
COC(=O)c1ccccc1NS(=O)(=O)c1ccc(F)cc1	.	5	.	.	.
Cc1ccc(NC(=O)c2ccccc2-c2ccc(C(F)(F)F)cc2)cc1S(=O)(=O)N1CCOCC1	.	8	.	.	.
CCn1c(-c2ccc(-c3ccccc3)cc2)c[nH]c1=S	0.8	5	0.2	19	81*
Cc1ccc(C#CC[N+]2(CC#Cc3ccc(C)cc3)CCCCC2)cc1	.	15	.	.	.
CCOc1ccc(CNC(=O)c2ccc(Sc3ccc(C)cc3)c(NC(C)=O)c2)cc1	.	11	.	.	.
CC1=NN(c2ccccc2)C(=O)C1(C)[N+](=O)[O-] (centres undefined)	.	2	.	.	.
COC(=O)[C@H]1C[C@@H]1[C@H](NC(=O)c1cnccn1)c1ccccc1	.	2	.	.	.
C=CCn1c(SCC(=O)Nc2sccc2C(N)=O)nc2sc(CC)cc2c1=O	0.3	11	0.7	66*	34
CCOC(=O)N1CCN(C(=O)/C=C/c2ccc3c(c2)OCO3)CC1	.	14	.	.	.
CCCn1c2ccccc2c2nc3ccccc3nc21	0.3	14	0.5	69*	54*
O=C1CCCC(O)=C1C1C2=C(CCCC2=O)Oc2ccccc21 (centres undefined)	0.8	16	0.9	20	9
CC(=O)NC(=S)Nc1sc2c(c1C#N)CCCCC2	.	15	.	.	.
CCSc1nnc(NC(=O)C2Cc3ccccc3CN2C(=O)c2ccco2)s1 (centres undefined)	0.5	13	0.8	53*	23
COc1cc(NC(=O)C2CCN(S(=O)(=O)c3ccc(Cl)cc3)CC2)ccc1-n1cnnn1	0.9	4	1	9	5
Cc1cc(N2CCC(C)CC2)nc2cccc(O)c12	3*	4	0.8	-205	23
CCOc1cc(/C=N/NC(=O)C(C)Sc2ccccn2)ccc1O (centres undefined)	.	4	.	.	.
Cc1nn(Cc2ccc(Cl)cc2)c(C)c1NC(=O)c1ccc([N+](=O)[O-])cc1	.	13	.	.	.
CC(=O)Oc1ccc2ccccc2c1C(NC(=O)Cc1ccccc1)c1ccc(Cl)cc1 (centres undefined)	0.4	4	0.5	63*	48
COC(=O)C1=C(C)N(Cc2ccco2)C(=O)N[C@H]1c1ccccc1	.	8	.	.	.
O=C(NCc1ccccc1)NC1CC2CCC(C1)N2Cc1ccco1 (centres undefined)	0.9	8	0.8	10	24
Cc1ccc(-c2nn(-c3ccccc3)cc2CN(Cc2ccccc2)C(=O)c2ccco2)o1	0.3	12	0.7	70*	26
CCOc1cc(CNC2CCCC2)cc(Cl)c1OCc1ccc(F)cc1	0.6	10	0.1	37	95*
CC(C)Cn1c(SCc2nnc(-c3cccs3)o2)nc(O)cc1=O	0.3	18	0.8	75*	24
CCOC(=O)c1cnc(-c2ccccc2)nc1Oc1ccccc1	0.8	32	1	16	1
O=C(NCCc1ccc(Cl)cc1)C1CCCN(S(=O)(=O)c2cnc[nH]2)C1 (centres undefined)	0.1	7	0.1	86*	92*
SMILES	CYP2C9 act	Measles CPE	CYP2C19 act	CYP2C9 inhib	CYP2C19 inhib
CSc1sc(C(=O)O)c(C)c1C(C)=O	1.1	12	1.1	-7	-7
COc1ccc(CC(=O)NC2CCN(CC(=O)Nc3ccc4c(c3)OCCO4)CC2)cc1OC	1	2	0.9	-1	5
Cc1ccc(C(=O)CSc2nnc(CNc3nc(-c4ccccc4)cs3)n2C)cc1	0.7	10	0.7	27	34
COc1cccc(OCCNc2cc(N3CCCCC3)ccc2[N+](=O)[O-])c1	0.3	5	0.7	70*	26
COc1ccc(C(=O)CN2C(=O)C(C)(C)Oc3ccc(C(=O)N4CCCCCC4)cc32)cc1	0.2	20	0.4	78*	57*
Cc1occc1C(=O)N1CCN(Cc2ccccc2)CC1	0.7	3	0.1	33	90*
